B1: PhoQ; a variant is named by its letters at X, in order, P23837 (parent)
chain: MKKLLRLFFPLSLRVRFLLATAAVVLVLSLAYGMVALIGYSVSFDKTTFRLLRGESNLFYTLAKWENNKLHVELPENIDKQSPTMTLIYDENGQLLWAQRDVPWLMKMIQPDWLKSNGFHEIEADVNDTSLLLSGDHSIQQQLQEVREDDDDAEMTHSVAVNVYPATSRMPKLTIVVVDTIPVELKSSYMVWSWFIYVLSANLLLVIPLLWVAAWWSLRPIEALAKEVRELEEHNRELLNPATTRELTSLVRNLNRLLKSERERYDKYRTTLTDLTHSLKTPLXXLQXXLRSLRSEKMSVSDAEPVMLEQISRISQQIGYYLHRASMRGGTLLSRELHPVAPLLDNLTSALNKVYQRKGVNISLDISPEISFVGEQNDFVEVMGNVLDNACKYCLEFVEISARQTDEHLYIVVEDDGPGIPLSKREVIFDRGQRVDTLRPGQGVGLAVAREITEQYEGKIVAGESMLGGARMEVIFGRQHSAPKDE

Whole data set: some 140,000 sequences, median “enrichment ratio after two sorts for PhoP signalling” near 0, cut for the highest 2% near 11. Shown is part of a subset that was picked to be rich in the highest values.

The test covers variants of B1. The experiment in a line: enrichment ratio after two sorts for PhoP signalling (ratio (wild type AVST 3.29)); higher = more functional. The note with it: with PhoP (E. coli).
Consider MWFH, for which the enrichment ratio is at most 0.25.

For the variant PGWI, the enrichment ratio was at most 0.25.

In the case of ESFA, the enrichment ratio is at most 0.25.

With HNYP, the enrichment ratio was at most 0.25.

Regarding MKHE, the enrichment ratio was at most 0.25.

Regarding GLGE, the enrichment ratio is at most 0.25.

On to GQQP, for which the enrichment ratio was at most 0.25.

FLMS: the enrichment ratio was at most 0.25.

Regarding ANVH, the enrichment ratio was at most 0.25.

Regarding TNTL, the enrichment ratio came to 14.

Take GTTL: the enrichment ratio was found to be 11.7.

In the case of SQTL, the enrichment ratio is 12.3.

Regarding TWTL, the enrichment ratio was at most 0.25.

Regarding FTTL, the enrichment ratio was 3.67.

As for IQTL, the enrichment ratio is at most 0.25.

As to FQTL, the enrichment ratio was found to be 1.49.

Consider MNTL, for which the enrichment ratio is 3.28.

With WNTL, the enrichment ratio was at most 0.25.

In the case of SNTL, the enrichment ratio was determined as 14.6.

With GNTL, the enrichment ratio came out at 6.85.

For the variant QCRR, the enrichment ratio was at most 0.25.

As for NVGP, the enrichment ratio was at most 0.25.

SGTL: the enrichment ratio amounted to 7.51.

Turning to WPCQ, the enrichment ratio was at most 0.25.

Turning to HKKN, the enrichment ratio is at most 0.25.

PVRE: the enrichment ratio is at most 0.25.

With NYRG, the enrichment ratio was at most 0.25.

Take SVTL: the enrichment ratio is 12.2.

Regarding KCTL, the enrichment ratio was at most 0.25.

As for KFTL, the enrichment ratio was at most 0.25.

As to FCTL, the enrichment ratio was at most 0.25.

With SVWL, the enrichment ratio was at most 0.25.

For the variant VCTL, the enrichment ratio was 6.03.

Take SLTL: the enrichment ratio amounted to 15.2.

For TCTL, the enrichment ratio came out at 20.7.

PLTL: the enrichment ratio was at most 0.25.

WLTL: the enrichment ratio worked out at 0.379.

Consider SCTL, for which the enrichment ratio is 14.2.

As for EAPT, the enrichment ratio is at most 0.25.

Take TVGM: the enrichment ratio stood at 10.4.

Turning to MWTK, the enrichment ratio is at most 0.25.

With AEKL, the enrichment ratio was at most 0.25.

With ARYC, the enrichment ratio is at most 0.25.

On to ESWQ, for which the enrichment ratio was at most 0.25.

Turning to HSSR, the enrichment ratio is at most 0.25.

Take LRFQ: the enrichment ratio is at most 0.25.

As for FLTL, the enrichment ratio was found to be 0.273.

Take NETL: the enrichment ratio was at most 0.25.

On to TLTL, for which the enrichment ratio is 14.1.

Consider SETL, for which the enrichment ratio turned out to be 14.8.

For YTTL, the enrichment ratio was 3.18.

With VLTL, the enrichment ratio came to 3.19.

Turning to ITTL, the enrichment ratio amounted to 0.464.

For QETL, the enrichment ratio was at most 0.25.

With STTL, the enrichment ratio stood at 16.6.

With MHRQ, the enrichment ratio is at most 0.25.

As to GSPC, the enrichment ratio was at most 0.25.

Consider QHLF, for which the enrichment ratio was at most 0.25.

As to RLFC, the enrichment ratio is at most 0.25.

For the variant NYDD, the enrichment ratio is at most 0.25.

Turning to RDCN, the enrichment ratio is at most 0.25.

As for EACS, the enrichment ratio is at most 0.25.

Regarding MLAN, the enrichment ratio was at most 0.25.

As to MEYQ, the enrichment ratio was at most 0.25.

For the variant KCYQ, the enrichment ratio was at most 0.25.

MCYQ: the enrichment ratio was determined as 17.2.

MLYQ: the enrichment ratio was found to be 18.8.

Turning to NCYQ, the enrichment ratio is at most 0.25.

With MLYD, the enrichment ratio is at most 0.25.

As for MADQ, the enrichment ratio is at most 0.25.

Regarding VHFE, the enrichment ratio is at most 0.25.

Regarding ESLL, the enrichment ratio is 0.525.

On to ELNQ, for which the enrichment ratio is at most 0.25.

Consider YNSK, for which the enrichment ratio is at most 0.25.

On to YNNL, for which the enrichment ratio was at most 0.25.

Consider GIML, for which the enrichment ratio came to 8.24.

For the variant TNML, the enrichment ratio amounted to 1.41.

VGML: the enrichment ratio came out at 8.33.

On to MNMI, for which the enrichment ratio worked out at 4.

In the case of YNML, the enrichment ratio worked out at 13.9.

With LNML, the enrichment ratio worked out at 2.48.

With MNML, the enrichment ratio worked out at 24.9.

As to GQML, the enrichment ratio stood at 7.95.

For GNML, the enrichment ratio worked out at 12.2.

Consider GGML, for which the enrichment ratio worked out at 15.7.

In the case of SKFF, the enrichment ratio was at most 0.25.

Consider ALTN, for which the enrichment ratio was 7.81.

Regarding SRAG, the enrichment ratio is at most 0.25.

Regarding IRNN, the enrichment ratio was at most 0.25.

Take KMTD: the enrichment ratio was at most 0.25.

For DIIE, the enrichment ratio was at most 0.25.

As to HEPC, the enrichment ratio is at most 0.25.

Take YNTI: the enrichment ratio is at most 0.25.

Consider GRQY, for which the enrichment ratio is at most 0.25.

Take MVCL: the enrichment ratio amounted to 4.31.

Turning to MVPL, the enrichment ratio was at most 0.25.

Take VNSK: the enrichment ratio is at most 0.25.

In the case of HIML, the enrichment ratio was at most 0.25.

As for HGML, the enrichment ratio turned out to be 21.6.

For the variant TGML, the enrichment ratio worked out at 12.2.

On to RGML, for which the enrichment ratio is at most 0.25.

For the variant HFML, the enrichment ratio is at most 0.25.

As for VNML, the enrichment ratio is 14.6.

As to NGML, the enrichment ratio was at most 0.25.

Take MVML: the enrichment ratio turned out to be 11.9.

As for VNNL, the enrichment ratio is at most 0.25.

As to YQHI, the enrichment ratio is at most 0.25.

For FWLA, the enrichment ratio is at most 0.25.

In the case of TCLH, the enrichment ratio was determined as 1.39.

Turning to SHYK, the enrichment ratio is at most 0.25.

On to DMSQ, for which the enrichment ratio is at most 0.25.

With IDIQ, the enrichment ratio was at most 0.25.

In the case of RRTP, the enrichment ratio is at most 0.25.

MAIN: the enrichment ratio is at most 0.25.

Turning to GTWQ, the enrichment ratio was at most 0.25.

Regarding EFQI, the enrichment ratio was at most 0.25.

As for FGDL, the enrichment ratio was at most 0.25.

QGML: the enrichment ratio was 6.23.

For GTML, the enrichment ratio turned out to be 12.6.

On to GCML, for which the enrichment ratio is 3.33.

In the case of PVML, the enrichment ratio is at most 0.25.

With FGML, the enrichment ratio came to 22.9.

With GYML, the enrichment ratio was at most 0.25.

As for PWML, the enrichment ratio is at most 0.25.

Regarding GVML, the enrichment ratio stood at 13.4.

As to SCGR, the enrichment ratio is at most 0.25.

In the case of GTVR, the enrichment ratio was at most 0.25.

As for SFSS, the enrichment ratio was at most 0.25.

In the case of VDHN, the enrichment ratio was at most 0.25.

On to ILLE, for which the enrichment ratio was at most 0.25.

Regarding DHMC, the enrichment ratio was at most 0.25.

For the variant FYNT, the enrichment ratio is at most 0.25.

ANLF: the enrichment ratio worked out at 10.7.

With KIQT, the enrichment ratio was at most 0.25.

Regarding ISLD, the enrichment ratio was at most 0.25.

In the case of ETRK, the enrichment ratio was at most 0.25.

For the variant QGAM, the enrichment ratio is 13.

For the variant TRAM, the enrichment ratio was 15.1.

For NHAM, the enrichment ratio was at most 0.25.

With QGWM, the enrichment ratio was found to be 9.7.

Regarding VRAM, the enrichment ratio is at most 0.25.

Turning to NGAM, the enrichment ratio is at most 0.25.

FFAM: the enrichment ratio was at most 0.25.

As for THAM, the enrichment ratio was 18.6.

Regarding SHAM, the enrichment ratio was 8.88.

For the variant SRAM, the enrichment ratio was at most 0.25.

Take TGAM: the enrichment ratio stood at 13.

Regarding RGAM, the enrichment ratio is at most 0.25.

For EKVL, the enrichment ratio was at most 0.25.

In the case of YQEF, the enrichment ratio was at most 0.25.

For KAPT, the enrichment ratio was at most 0.25.

On to IGGQ, for which the enrichment ratio was at most 0.25.

For TFGM, the enrichment ratio stood at 1.64.

NIAM: the enrichment ratio is at most 0.25.

For the variant YHAM, the enrichment ratio was at most 0.25.

For the variant TDAM, the enrichment ratio was 17.8.

Take KDAM: the enrichment ratio was at most 0.25.

As to TFAM, the enrichment ratio was 18.6.

Consider LTAM, for which the enrichment ratio is at most 0.25.

For TFTM, the enrichment ratio worked out at 3.86.

With GGAM, the enrichment ratio was found to be 18.2.

Take LYIW: the enrichment ratio was at most 0.25.

Turning to VRDS, the enrichment ratio was at most 0.25.

Turning to TKMI, the enrichment ratio amounted to 38.2.

Take ADFA: the enrichment ratio was at most 0.25.

Take TDFA: the enrichment ratio was at most 0.25.

As to LTMI, the enrichment ratio turned out to be 0.673.

For TDMI, the enrichment ratio was 27.6.

For the variant AKMD, the enrichment ratio is at most 0.25.

For AKMI, the enrichment ratio stood at 12.8.

Take AIMI: the enrichment ratio worked out at 5.72.

As to AYMI, the enrichment ratio came to 0.272.

Regarding TKMG, the enrichment ratio came out at 7.64.

As for ADMI, the enrichment ratio stood at 12.7.

Consider PTMI, for which the enrichment ratio is at most 0.25.

For the variant LVPL, the enrichment ratio is at most 0.25.

As to PNNY, the enrichment ratio is at most 0.25.

Turning to WLFH, the enrichment ratio was at most 0.25.

As for PLHT, the enrichment ratio is at most 0.25.

As to QAAQ, the enrichment ratio was at most 0.25.

Turning to EGTK, the enrichment ratio is at most 0.25.

APAS: the enrichment ratio is at most 0.25.

For ALRD, the enrichment ratio is at most 0.25.

In the case of ATMI, the enrichment ratio came out at 19.9.

For the variant TDMK, the enrichment ratio came out at 11.7.

Consider LTMK, for which the enrichment ratio is at most 0.25.

Regarding ALMD, the enrichment ratio is at most 0.25.

KDMK: the enrichment ratio was at most 0.25.

On to ATYI, for which the enrichment ratio was at most 0.25.

ALMI: the enrichment ratio amounted to 17.6.

Regarding ATPA, the enrichment ratio is at most 0.25.

As for ALMG, the enrichment ratio came out at 6.08.

Consider NVRS, for which the enrichment ratio is at most 0.25.

Consider HGKV, for which the enrichment ratio is at most 0.25.

With KGKP, the enrichment ratio was at most 0.25.

The values are drawn from a collection of fitness landscapes (doi:10.1126/science.1257360).
